Each sequence was assayed against FASN (assay: pooled miR-30 sensor sort-seq; sequence = guide strand). Conditions: shRNA.
Also: reference of the scale not given here.

Sequence | sensor-assay potency score (higher = more potent)
TTCTTTGATGCACTGTCCCCTC | -0.75
TTCAGCTTGCCGGACCGCCGGG | -0.801
TTTCTCACAGATACGCTCCATG | -0.419
AAGAACTCCAGGTTGTCCCTGT | 0.747
TTCCTCGGAGTGAATCTGGGTT | 0.14
TTGTTGACATTGTACTCGGCGG | -1.03
TTGAGCTCCTGCAGCAGTGGGG | -0.482
TAGTAGACCGTGCAGAGCTGGG | -0.853
ATAGGTGACTTCCAGCAGCAGC | -1.01
TTGTACTCGGCGGAGGACGTGC | -0.733
TTGATGATCAGGTCCACGGCGG | 0.0156
TTGCACACCAGGAGGTCGGCGC | -0.835
TAGGTGGGGATGCTGAGCCGGG | -1.21
TTCTCTGACACCTCGAAGGCAC | -0.474
TAGAGGTGCTGAGCCAGCGGGC | -1.55

What follows are sequences tested against FBLIM1 in the same assay as above. Conditions: shRNA.

Sequence | sensor-assay potency score (higher = more potent)
TTGAAGAGCTGCATAGGTGCAG | 0.627
TAATAAACCAGTAGACAGGAAA | -1.08
TTCTCAACAGGTTCTGCCGGGG | -0.331
TTTCCTGTAGAAGTCGTCCAGG | -0.297
TCTAAGTCTGCAATGAGTGAGG | -0.617
TGAAGAGCTGCATAGGTGCAGC | -0.713
TTTCTCAACAGGTTCTGCCGGG | 0.497
TTTCATGGAAGTTTCTTCCCAT | 0.731
TTCTGGTAGAAGCTCTGCCCAG | -1.24
TAGACAGGAAACTCTGGCCCAG | -0.916
TCTGGTAGAAGCTCTGCCCAGC | -0.202
TCGACAGACAGGAGGATCCTGC | -0.78

These sequences were tested against FBXL21 in the same assay as above. Conditions: shRNA.

Sequence | sensor-assay potency score (higher = more potent)
TCACACAGTCTTACAAACCTGA | 0.117
AACAACATTAACTCTAGGGGAA | -0.232
TTTAATGATCTGCTGAATGAGA | -0.579
TTCAGTGTGAATTTCATCTAGG | 0.327
TTGAGTTGATAAAAACAACTGT | 0.22
TCAAATTCAAACTTTCTCCAAA | -0.476
TAGAGTGTCACTATTATTGGCC | 0.27
TTCTTTGAAGAACGTCTCGAAT | -1.19
TGCATAACAACATTAACTCTAG | -0.667
TAACAACATTAACTCTAGGGGA | -0.101
TTAACATGAGTCTCGCTTGAGA | -0.687

— the OligoGym collection
